Active and inactive are the calls of the source.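 The calls were made as follows: active = NF-kB reporter IC50 at most 10 µM, IL-8 IC50 within fivefold of it with bacterial filtrate but not with TNF-alpha; inactive = the rest.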

Sequence of Interleukin-8 (Homo sapiens) (P10145 whole entry, looked up): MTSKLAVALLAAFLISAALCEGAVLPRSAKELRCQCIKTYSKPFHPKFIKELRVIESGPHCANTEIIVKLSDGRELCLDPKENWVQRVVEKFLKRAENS

The experiment concerns the target Interleukin-8 (Homo sapiens) (UniProt P10145). Kind of experiment: inhibitors of NFkB activation in CF airway cells, SAR follow-up, KKLEB cells, panel, IL8 HTRF, NFkB-GFP (AID 651592).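 Also: immortalized cystic fibrosis airway epithelial KKLEB cells with an NF-kB GFP reporter.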 To be noted: PAF/TNFa-induced NFkB-GFP / IL8 HTRF, mean of runs.
For the compound `O=C(Nc1ccc(N2CCN(C(=O)c3ccccc3)CC2)cc1)c1cccnc1`, the compound was classed as active.

Consider `O=C(Nc1ccc(N2CCN(C(=O)c3ccccc3F)CC2)cc1)c1cc(Br)cc(Br)c1`, for which the compound was called active.

Turning to `CCOc1ccc(NCc2cc3c(C)nn(-c4ccccc4)c3[nH]c2=O)cc1`, the call was inactive.

With `O=C(Nc1ccc(N2CCN(C(=O)c3ccc(F)cc3)CC2)cc1)c1ccccc1`, the call was active.

`O=C(Nc1ccc(N2CCN(C(=O)c3ccccc3Cl)CC2)cc1)c1ccncc1`: the compound was called active.

Consider `O=C(Nc1ccc(N2CCN(C(=O)c3ccccc3F)CC2)cc1)c1ccccn1`, for which the compound was classed as active.

As for `O=C(Nc1ccc(N2CCN(C(=O)c3ccc(F)cc3)CC2)cc1)c1cncc(Br)c1`, the result was inactive.

Turning to `O=C(Nc1ccc(N2CCN(C(=O)c3ccccc3)CC2)cc1)c1ccccn1`, the result was active.

With `CCOc1ccc(NCc2cc3c(-c4ccc(OC)c(OC)c4)nn(-c4ccccc4)c3[nH]c2=O)cc1`, the compound was classed as active.

Turning to `O=C(Nc1ccc(N2CCN(C(=O)c3ccccc3)CC2)cc1)c1cccc(Br)c1`, the result was active.

Regarding `Cc1ccc(CNCc2cc3c(C(C)(C)C)nn(-c4ccccc4)c3[nH]c2=O)cc1`, the outcome was active.

With `O=C(Nc1ccc(N2CCN(C(=O)c3ccccc3F)CC2)cc1)c1cccnc1`, the result was active.

Turning to `O=C(Nc1ccc(N2CCN(C(=O)c3ccccc3F)CC2)cc1)c1cccc(Br)c1`, the compound was classed as active.

Consider `O=C(Nc1ccc(N2CCN(C(=O)c3ccccc3)CC2)cc1)c1ccncc1`, for which the compound was classed as active.

On to `O=C(Nc1ccc(N2CCN(C(=O)c3ccccc3)CC2)cc1)c1ccccc1`, for which the compound was classed as active.

As for `O=C(Nc1ccc(N2CCN(C(=O)c3ccc(F)cc3)CC2)cc1)c1cc(Br)cc(Br)c1`, the call was active.

In the case of `O=C(Nc1ccc(N2CCN(C(=O)c3ccccc3F)CC2)cc1)c1ccncc1`, the result was active.

For `O=C(Nc1ccc(N2CCN(C(=O)c3ccc(F)cc3)CC2)cc1)c1cccnc1`, the result was active.

For `O=C(Nc1ccc(N2CCN(C(=O)c3ccc(F)cc3)CC2)cc1)c1ccncc1`, the outcome was active.

With `CCOc1ccc(NCc2cc3c(-c4ccc(F)cc4)nn(-c4ccccc4)c3[nH]c2=O)cc1`, the result was inactive.

For the compound `O=C(Nc1ccc(N2CCN(C(=O)c3ccccc3)CC2)cc1)c1cc(Br)cc(Br)c1`, the result was active.

As for `CCOc1ccc(NCc2cc3c(C(C)(C)C)nn(-c4ccc(Cl)cc4)c3[nH]c2=O)cc1`, the result was active.

`O=C(Nc1ccc(N2CCN(C(=O)c3ccccc3Cl)CC2)cc1)c1cccnc1`: the compound was called active.

For `O=C(Nc1ccc(N2CCN(C(=O)c3ccccc3Cl)CC2)cc1)c1ccccc1`, the call was inactive.

Regarding `O=C(Nc1ccc(N2CCN(C(=O)c3ccccc3Cl)CC2)cc1)c1ccccn1`, the result was active.

Regarding `O=C(Nc1ccc(N2CCN(C(=O)c3ccc(F)cc3)CC2)cc1)c1cccc(Br)c1`, the call was active.

In the case of `O=C(Nc1ccc(N2CCN(C(=O)c3ccccc3)CC2)cc1)c1cncc(Br)c1`, the result was inactive.

Regarding `Cc1ccc(NCc2cc3c(C(C)(C)C)nn(-c4ccccc4)c3[nH]c2=O)cc1`, the result was active.

In the case of `O=C(Nc1ccc(N2CCN(C(=O)c3ccccc3Cl)CC2)cc1)c1cc(Br)cc(Br)c1`, the result was active.

Regarding `O=C(Nc1ccc(N2CCN(C(=O)c3ccccc3F)CC2)cc1)c1ccccc1`, the compound was classed as active.

In the case of `O=C(Nc1ccc(N2CCN(C(=O)c3ccccc3Cl)CC2)cc1)c1cccc(Br)c1`, the compound was called active.

As for `O=C(Nc1ccc(N2CCN(C(=O)c3ccccc3Cl)CC2)cc1)c1cncc(Br)c1`, the outcome was inactive.

As for `CCOc1ccc(NCc2cc3c(C(C)(C)C)nn(-c4ccccc4)c3[nH]c2=O)cc1`, the outcome was active.

`O=C(Nc1ccc(N2CCN(C(=O)c3ccc(F)cc3)CC2)cc1)c1ccccn1`: the outcome was active.
